From PubChem BioAssay AID1159580 (chemical genetic matrix, 2015)
Screen size: about 5,500 compounds; about 2,000 (36%) were called active. Not shown: some 18% with an inconclusive outcome. No stated cut-off is given here; in the data, active means normalized growth mostly below about 0.91 (no sharp cut-off); inconclusive means no clear call, values can overlap the other calls; inactive means mostly above about 0.92. The list shows a part of the results.

Experiment: chemical genetic growth profiling, strain panel (AID 1159580);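 further: tested at 20 µM; growth read once vehicle control cultures reached saturation at 30 °C; 1 = growth at the plate median or of vehicle wells; lower values mean less growth of the strain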
Conditions: S. cerevisiae deletion strains, growth OD

Measured: normalized growth

C[C@@H]1OC(O[C@H]2C(O[C@H]3CC[C@@]4(C)C(CC[C@]5(C)C4CC=C4C6CC(C)(C)CC[C@]6(C(=O)O)CC[C@]45C)[C@]3(C)CO)OC[C@H](O)[C@@H]2O)[C@H](O)[C@H](O)[C@H]1O (stereo not given in full)
active: locus YAL021C, strain ccr4, active compounds read low 0.0607 | locus YAL026C, strain drs2, active compounds read low 0.0592 | locus YAL030W, strain snc1, active compounds read low 0.0552 | locus YBL061C, strain skt5, active compounds read low 0.058 | locus YBR009C, strain hhf1, active compounds read low 0.061 | locus YBR021W, strain FUR4, active compounds read low 0.267 | locus YBR023C, strain chs3, active compounds read low 0.0603 | locus YBR171W, strain sec66, active compounds read low 0.0767 | locus YBR229C, strain ROT2, active compounds read low 0.32 | locus YBR231C, strain swc5, active compounds read low 0.0595 | locus YBR279W, strain paf1, active compounds read low 0.0577 | locus YCL011C, strain gbp2, active compounds read low 0.0544 | locus YCL016C, strain dcc1, active compounds read low 0.0589 | locus YCL029C, strain bik1, active compounds read low 0.0636 | locus YCL061C, strain MRC1, active compounds read low 0.0604 | locus YCL069W, strain vba3, active compounds read low 0.0603 | locus YCR088W, strain abp1, active compounds read low 0.059 | locus YDL005C, strain med2, active compounds read low 0.0706 | locus YDL035C, strain GPR1, active compounds read low 0.483 | locus YDL040C, strain nat1, active compounds read low 0.0557 | locus YDL074C, strain BRE1, active compounds read low 0.269 | locus YDL101C, strain DUN1, active compounds read low 0.44 | locus YDL185W, strain tfp1, active compounds read low 0.0554 | locus YDL192W, strain arf1, active compounds read low 0.0745 | locus YDR001C, strain nth1, active compounds read low 0.0586 | locus YDR069C, strain doa4, active compounds read low 0.0606 | locus YDR101C, strain arx1, active compounds read low 0.0695 | locus YDR137W, strain rgp1, active compounds read low 0.0801 | locus YDR159W, strain sac3, active compounds read low 0.0844 | locus YDR162C, strain NBP2, active compounds read low 0.299 | locus YDR195W, strain ref2 0.105 | locus YDR297W, strain sur2, active compounds read low 0.0548 | locus YDR318W, strain mcm21, active compounds read low 0.0705 | locus YDR334W, strain swr1, active compounds read low 0.0629 | locus YDR335W, strain msn5, active compounds read low 0.0601 | locus YDR388W, active compounds read low 0.0545 | locus YDR392W, strain spt3, active compounds read low 0.0915 | locus YDR502C, strain sam2, active compounds read low 0.0793 | locus YEL003W, strain gim4, active compounds read low 0.0528 | locus YEL037C, strain rad23, active compounds read low 0.0576 | locus YEL061C, strain CIN8 (second series), active compounds read low 0.0604 | locus YEL061C, strain CIN8, active compounds read low 0.447 | locus YER015W, strain faa2, active compounds read low 0.059 | locus YER016W, strain bim1, active compounds read low 0.059 | locus YER110C, active compounds read low 0.0996 | locus YER111C, strain swi4, active compounds read low 0.0703 | locus YER155C, strain BEM2 (second series), active compounds read low 0.0853 | locus YER155C, strain BEM2, active compounds read low 0.124 | locus YER167W, strain BCK2, active compounds read low 0.24 | locus YFR010W, strain ubp6, active compounds read low 0.0632 | locus YGL078C, strain dbp3, active compounds read low 0.056 | locus YGL086W, strain mad1, active compounds read low 0.0905 | locus YGL167C, strain pmr1, active compounds read low 0.0718 | locus YGL173C, strain kem1, active compounds read low 0.0643 | locus YGL227W, strain vid30, active compounds read low 0.0617 | locus YGL240W, strain doc1, active compounds read low 0.0707 | locus YGL248W, strain PDE1, active compounds read low 0.422 | locus YGL253W, strain hxk2, active compounds read low 0.053 | locus YGR078C, strain PAC10, active compounds read low 0.325 | locus YGR135W, strain pre9, active compounds read low 0.136 | locus YGR252W, strain gcn5, active compounds read low 0.157 | locus YHR013C, strain ard1, active compounds read low 0.114 | locus YHR027C, strain rpn1, active compounds read low 0.0611 | locus YHR030C, strain SLT2, active compounds read low 0.103 | locus YHR079C, strain IRE1 (second series), active compounds read low 0.0576 | locus YHR094C, strain hxt1, active compounds read low 0.0605 | locus YHR129C, strain ARP1, active compounds read low 0.202 | locus YHR142W, strain chs7, active compounds read low 0.0688 | locus YHR200W, strain rpn10, active compounds read low 0.0676 | locus YIL066C, strain RNR3, active compounds read low 0.457 | locus YIL073C, strain SPO22, active compounds read low 0.285 | locus YIL125W, strain kgd1, active compounds read low 0.0561 | locus YIR030C, strain dcg1, active compounds read low 0.0652 | locus YJL092W, strain hpr5, active compounds read low 0.0579 | locus YJL095W, strain BCK1 (second series), active compounds read low 0.0567 | locus YJL095W, strain BCK1, active compounds read low 0.143 | locus YJL115W, strain asf1, active compounds read low 0.069 | locus YJL129C, strain trk1, active compounds read low 0.0793 | locus YJL134W, strain LCB3, active compounds read low 0.187 | locus YJL154C, strain vps35, active compounds read low 0.0589 | locus YJL164C, strain tpk1, active compounds read low 0.0589 | locus YJL166W, strain qcr8, active compounds read low 0.0599 | locus YJL168C, strain set2, active compounds read low 0.0664 | locus YJL187C, strain SWE1 (second series), active compounds read low 0.48 | locus YJL187C, strain SWE1, active compounds read low 0.0554 | locus YJR043C, strain POL32, active compounds read low 0.42 | locus YKL009W, strain mrt4, active compounds read low 0.0928 | locus YKL068W, active compounds read low 0.0555 | locus YKL085W, strain MDH1 (second series), active compounds read low 0.0602 | locus YKL085W, strain MDH1, active compounds read low 0.0602 | locus YKL160W, strain elf1, active compounds read low 0.0617 | locus YKR001C, strain vps1, active compounds read low 0.0888 | locus YKR026C, strain gcn3, active compounds read low 0.0618 | locus YKR091W, strain srl3, active compounds read low 0.0568 | locus YLL001W, strain dnm1, active compounds read low 0.0585 | locus YLL026W, active compounds read low 0.0562 | locus YLL041C, strain sdh2, active compounds read low 0.0555 | locus YLR027C, strain aat2, active compounds read low 0.0549 | locus YLR039C, strain RIC1, active compounds read low 0.135 | locus YLR058C, strain SHM2, active compounds read low 0.414 | locus YLR102C, strain apc9, active compounds read low 0.0668 | locus YLR221C, strain rsa3, active compounds read low 0.0578 | locus YLR258W, strain gsy2, active compounds read low 0.0581 | locus YLR262C, strain YPT6 (second series), active compounds read low 0.0763 | locus YLR262C, strain YPT6, active compounds read low 0.153 | locus YLR268W, strain sec22, active compounds read low 0.0705 | locus YLR320W, strain mms22, active compounds read low 0.0834 | locus YLR330W, strain CHS5, active compounds read low 0.213 | locus YLR342W, strain FKS1 (second series), active compounds read low 0.286 | locus YLR342W, strain FKS1, active compounds read low 0.0611 | locus YLR357W, strain rsc2, active compounds read low 0.11 | locus YLR370C, strain arc18, active compounds read low 0.0593 | locus YLR371W, strain rom2, active compounds read low 0.0622 | locus YLR384C, strain iki3, active compounds read low 0.0588 | locus YLR418C, strain cdc73, active compounds read low 0.114 | locus YML016C, strain PPZ1, active compounds read low 0.214 | locus YML032C, strain rad52, active compounds read low 0.0701 | locus YML120C, strain ndi1, active compounds read low 0.0572 | locus YML124C, strain tub3, active compounds read low 0.0681 | locus YMR058W, strain fet3, active compounds read low 0.0577 | locus YMR078C, strain ctf18, active compounds read low 0.0754 | locus YMR125W, strain sto1, active compounds read low 0.0713 | locus YMR129W, active compounds read low 0.0556 | locus YMR205C, strain PFK2, active compounds read low 0.0864 | locus YMR223W, strain ubp8, active compounds read low 0.0761 | locus YMR231W, strain pep5, active compounds read low 0.0636 | locus YMR263W, strain SAP30, active compounds read low 0.185 | locus YMR307W, strain GAS1, active compounds read low 0.117 | locus YNL067W, strain RPL9B, active compounds read low 0.471 | locus YNL071W, strain lat1, active compounds read low 0.0594 | locus YNL128W, strain TEP1, active compounds read low 0.401 | locus YNL209W, strain ssb2, active compounds read low 0.0578 | locus YNL233W, strain BNI4, active compounds read low 0.167 | locus YNL248C, strain rpa49, active compounds read low 0.0674 | locus YNL250W, strain rad50, active compounds read low 0.0622 | locus YNL271C, strain bni1, active compounds read low 0.058 | locus YNL298W, strain CLA4, active compounds read low 0.0574 | locus YNL307C, strain MCK1, active compounds read low 0.0651 | locus YNL322C, strain KRE1 (second series), active compounds read low 0.0635 | locus YNR049C, strain mso1, active compounds read low 0.0575 | locus YNR052C, strain pop2, active compounds read low 0.0612 | locus YOL147C, strain pex11, active compounds read low 0.0641 | locus YOR001W, strain rrp6, active compounds read low 0.0642 | locus YOR061W, strain CKA2, active compounds read low 0.723 | locus YOR069W, strain VPS5, active compounds read low 0.193 | locus YOR070C, strain gyp1, active compounds read low 0.0577 | locus YOR080W, strain dia2, active compounds read low 0.0631 | locus YOR083W, strain WHI5, active compounds read low 0.0595 | locus YOR106W, strain vam3, active compounds read low 0.0596 | locus YOR136W, strain idh2, active compounds read low 0.0808 | locus YOR144C, strain elg1, active compounds read low 0.0575 | locus YOR184W, strain ser1, active compounds read low 0.0762 | locus YOR265W, strain rbl2, active compounds read low 0.0556 | locus YOR270C, strain vph1, active compounds read low 0.0934 | locus YOR290C, strain snf2, active compounds read low 0.0761 | locus YOR316C, strain cot1, active compounds read low 0.0649 | locus YPL051W, strain arl3, active compounds read low 0.0588 | locus YPL078C, strain atp4, active compounds read low 0.0628 | locus YPL106C, strain sse1, active compounds read low 0.0896 | locus YPL240C, strain hsp82, active compounds read low 0.0548 | locus YPR119W, strain clb2, active compounds read low 0.0662 | locus YPR141C, strain kar3, active compounds read low 0.0612 | locus YPR163C, strain tif3, active compounds read low 0.0699 | locus YPR167C, strain met16, active compounds read low 0.0649 | strain wtn01, active compounds read low 0.0783
